# Screens as filed in PubChem.
# Shown are actives, neighbours in structure and some others; about 1.3% of the full set was active somewhere.
# Cardiac RTF inh = cardiac RTF calcium sensitivity inhibitors, primary screen, biochemical, IANBD-TnC fluorescence, EC70 calcium. Troponin I, cardiac muscle (Homo sapiens) + Troponin T, cardiac muscle (Homo sapiens) + …. IANBD-labeled cardiac RTF, Ca2+ fluorescence. inhibition, % at 7.15 µM. 0.12% of 340,000 active. AID 493244, 2011;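 active = inhibition above the mean inhibition of all tested compounds plus 3 SD, cut at about 17% in these data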;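 also: assay run at fixed EC70 calcium of 1.6 mM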
# cardiac RTF act = cardiac RTF calcium sensitivity activators, primary screen, biochemical, IANBD-TnC fluorescence, EC20 calcium; IANBD-labeled TnC RTF fluorescence at EC20 calcium; 0% EC20 calcium, 100% full calcium; activation, % at 7.2 µM; 0.24% of 340,000 active; AID 493008, 2010;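 active = activation above the mean over all tested compounds plus 3 SD, cut at about 30% in these data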;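 also: rise in fluorescence read as greater calcium sensitivity of cardiac thin filaments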
# LANA DNA inh = inhibitors of KSHV C-LANA binding to DNA, primary screen, biochemical, fluorescence polarization, FAM-LBS DNA, MBP-C-LANA, single point | 0.078% of 340,000 active | AID 504423, 2011 | inhibition, % at 9 µM;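 active = highest replicate inhibition at or above 60% at 9 µM, even if other replicates fall short; inactive = all replicates below 60% inhibition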;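 also: 0% = neutral control wells and 100% = 4 µM acridine orange control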
# CRFR2-BP antag = antagonists of CRF-BP/CRF-R2 complex, primary screen, cell-based, HEK293, calcium dye fluorescence, uHTS. CRF-induced calcium fluorescence. inhibition, % at 11.8 µM. 0.59% of 350,000 active;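 active = inhibition of the ligand-induced calcium signal above about 50% at the single tested concentration, limit read from the data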
# Keap1 Nrf2 FP = Keap1-Nrf2 protein-protein interaction inhibitors, primary screen, biochemical, fluorescence polarization, single point; Kelch-like ECH-associated protein 1 (Homo sapiens), Q14145; Keap1 Kelch-Nrf2 peptide fluorescence polarization, 1536-well; inhibition, % at 9.4 µM; 0.15% of 340,000 active; in the data active = inhibition above about 12%;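 also: human Keap1 Kelch domain with fluorescein labeled Nrf2 9mer peptide probe; 0% = neutral control wells and 100% = peptide positive control; higher means more block of Keap1 binding to Nrf2 peptide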
# Target sequence (Q14145 whole entry, looked up, the tested form may be a part): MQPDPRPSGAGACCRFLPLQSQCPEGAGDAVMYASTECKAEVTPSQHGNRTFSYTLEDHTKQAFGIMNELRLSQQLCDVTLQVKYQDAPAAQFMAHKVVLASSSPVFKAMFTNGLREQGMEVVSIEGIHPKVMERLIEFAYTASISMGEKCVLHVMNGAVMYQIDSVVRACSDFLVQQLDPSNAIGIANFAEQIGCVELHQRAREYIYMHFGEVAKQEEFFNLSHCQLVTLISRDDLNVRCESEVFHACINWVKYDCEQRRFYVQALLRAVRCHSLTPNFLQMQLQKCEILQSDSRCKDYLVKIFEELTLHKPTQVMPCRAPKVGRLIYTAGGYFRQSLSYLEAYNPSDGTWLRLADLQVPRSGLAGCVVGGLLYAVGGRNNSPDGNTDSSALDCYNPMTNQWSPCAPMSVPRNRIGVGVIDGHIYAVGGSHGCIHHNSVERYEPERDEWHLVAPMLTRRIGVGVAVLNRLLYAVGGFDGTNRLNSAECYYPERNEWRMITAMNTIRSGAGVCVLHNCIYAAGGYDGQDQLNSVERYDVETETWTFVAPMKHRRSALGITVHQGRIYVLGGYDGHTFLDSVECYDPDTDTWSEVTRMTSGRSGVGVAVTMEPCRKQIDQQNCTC
# CRFR2-BP ag = agonists of CRF-BP/CRF-R2 complex, primary screen, cell-based, HEK293, calcium dye fluorescence, uHTS; 0.46% of 350,000 active; calcium dye fluorescence (FLIPR); percent of saturating CRF peptide response; activation, % at 13.2 µM; AID 588473, 2011;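 active = activation of at least 50%, plus an integration ratio under a set limit after plate pattern correction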;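 also: plate controls were neutral control wells without compound for no effect and CRF at EC100 for full effect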
# Keap1 Kelch bind = Keap1 Kelch domain binders by thermal stabilisation, dose response, biophysical, thermal shift, RT-PCR instrument, cherry-pick | shares compounds with Keap1 Nrf2 FP | delta Tm; active compounds read high | max delta Tm, degrees C | 8% of 400 active | AID 651823, 2012; in the data active = max delta Tm above about 0.48 degrees C
# Dye-only ctr = Sypro Orange dye melt without protein, dose response, artefact control for Keap1-Nrf2 interaction inhibitor project, biochemical, thermal shift counterscreen, cherry-pick. shares compounds with Keap1 Nrf2 FP. Sypro Orange dye-only thermal melt, no protein, delta Tm; top dose 26 µM. delta Tm, degrees C (test concentration not listed). 140 tested, under 10 active;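 active = at highest dose tested, delta Tm positive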
# Active calls of the source: *; nt = not tested or not shown.
SMILES,Cardiac RTF inh,cardiac RTF act,LANA DNA inh,CRFR2-BP antag,Keap1 Nrf2 FP,CRFR2-BP ag,Keap1 Kelch bind,others
Cc1cc2c(cc(C(=O)OCC(=O)NCc3ccco3)n2C)s1,-23,19,2,13,-7,-1,nt,
CC(=O)Nc1ccc(S(=O)(=O)NCCC(=O)OCC(=O)c2ccc(F)c(F)c2)cc1,-13,2,0,-10,-6,1,nt,
CCCCCCOC(=O)C(C#N)c1nc2ccccc2nc1N1CCOCC1 (centres undefined),-2,2,17,-25,20*,7,-0.12,
CCCCC1OC23CCCCC2C(C#N)(C(=N)O3)C1(C#N)C#N (centres undefined),-38,23,42,0,20*,14,-0.15,
Cc1nc2ccccc2n2c(O)c(CC(=O)O)cc12,-197,125*,58,-62,22*,89*,0.46*,
CCN(C(=O)CSc1n[nH]c(-c2cc(Cl)ccc2OC)n1)C1CCS(=O)(=O)C1 (centres undefined),-4,0,-1,-3,-3,0,nt,
CN1C(=O)c2cccc3c(S(N)(=O)=O)ccc1c23,-2,5,19,9,29*,-2,-0.09,
COc1ccc(S(=O)(=O)N2CCCCC2)cc1NC(=O)C1CCCC1,-5,-1,1,-3,4,0,nt,
Cn1c(=O)c2sccc2n2c(CCCC(=O)NCc3ccc(F)cc3)nnc12,-10,0,-1,6,-5,-1,nt,
CCN(CC)c1ccc(C2Nc3cccc4cccc(c34)N2)cc1,-4,0,25,8,26*,2,-0.02,
CCn1cc(C(=O)OCC(=O)c2cc(C)n(-c3ccccc3)c2C)c(=O)c2ccc(C)nc21,4,-1,1,18,-1,1,nt,
CNc1nnc(SCC(=O)c2cc(C)n(C3CC3)c2C)s1,-5,-1,26,1,46*,0,-0.08,
CCOc1ccccc1C=C1SC(=S)NC1=O,-3,8,5,38,37*,-1,0.06,
NC(CO)c1cn([C@@H](CCC(=O)O)C(=O)N2CCNCC2)nn1 (some centres undefined),-4,0,-1,-8,0,-2,nt,
CN(C)CCN(C)Cc1c2ccccc2c(CN(C)CCN(C)C)c2ccccc12,-29,26,28,-9,19*,18,-0.15,Dye-only ctr=-22
CCN(C(=O)CCc1ccccc1)C1CCCCC1,1,0,-1,-4,0,0,nt,
CCN(CC)S(=O)(=O)c1ccc(C(=O)OCCN2C(=O)c3cccc4c(N5CCOCC5)ccc(c34)C2=O)cc1,-4,4,31,-243,27*,184*,0.07,
c1ccc2c(c1)CCCN2Cc1nnnn1CC1CCCO1 (centres undefined),-64,37*,31,9,20*,7,-0.19,
C=CCNC(=S)N1CCC2CC1c1c(Cl)cccc12 (centres undefined),nt,nt,nt,5,nt,-1,nt,
CCCc1nc2ccccc2c(C(=O)OCC(=O)Nc2cccc(S(=O)(=O)N3CCOCC3)c2)c1CC,8,5,0,-11,-7,10,nt,
O=c1c2ccccc2nc(SCc2ccc([N+](=O)[O-])cc2)n1-c1ccccc1,-2,-1,1,-5,0,6,nt,
C/C(=C\CCC1(C)C2CC3C(C2)C31C)C(=O)O (centres undefined),6,11,0,16,-5,-1,nt,
CCOc1cc(C2C(C#N)=C(N)OC(C)=C2C(C)=O)cc(Br)c1O (centres undefined),-24,19,47,-13,26*,20,-0.1,
CCCc1nc2oc3cc(OC)ccc3c(=O)c2c(=O)n1Cc1ccco1,-4,2,0,-43,14*,3,-0.19,
COCCCNC(=O)c1ccc2c3c(onc13)-c1ccccc1C2=O,-5,6,18,-11,79*,1,-0.19,
SMILES,Cardiac RTF inh,cardiac RTF act,LANA DNA inh,CRFR2-BP antag,Keap1 Nrf2 FP,CRFR2-BP ag,Keap1 Kelch bind,others
NC(=O)C1CCN(C2=C(Cl)C(=O)c3ccccc3C2=O)CC1,0,-3,-1,-16,14*,-2,0.14,
Cc1ccc(SCC(=O)N2CCN(c3ccccn3)CC2)cc1,-3,0,0,7,-3,0,nt,
Cc1cc(=O)c2c([nH]1)c(C)cc1[nH]c(C)c(C)c12,-33,22,51,-6,25*,4,-0.16,Dye-only ctr=-26
Cc1ccc(S(=O)(=O)NCCC(=O)Nc2cc(F)ccc2C)cc1C,-1,-3,0,-1,3,0,nt,
COC(=O)c1cc(N2CCN(C)CC2)nc2ccccc12,-62,50*,53,-1,31*,18,-0.03,
Cc1nn(-c2ccc(C(=O)O)cc2)c2c1C(=O)CC(C)(C)C2,6,-3,-12,2,-3,-3,nt,
NNC(=O)CCN1CCN(Cc2ccccc2)CC1,3,1,-1,-1,-2,1,nt,
O=C(COC(=O)c1ccncc1)Nc1cccc2ccccc12,-11,5,10,9,14*,-2,-0.09,
COc1ccc(-n2nc(C(=O)NCC(=O)NCCCN3CCN(C)CC3)c3ccccc3c2=O)cc1OC,-1,0,1,-1,0,0,nt,
Cc1ccc2oc(=O)c3cnn(CC(=O)NCCC(C)C)c3c2c1,-3,2,0,-27,31*,0,-0.17,Dye-only ctr=-26
O=C(O)c1ccccc1C1c2ccccc2Oc2ccccc21,1,-3,0,14,-2,-3,nt,
N=c1c(C(=O)NCc2ccc(F)cc2)cc2c(=O)n3ccccc3nc2n1Cc1cccnc1,-13,8,23,16,13*,21,-0.04,Dye-only ctr=-23
O=C(Nc1cccc(Cl)c1)c1cc2c(=O)n3ccccc3nc2s1,-5,5,1,7,3,-1,nt,
